Assay results: ChEMBL document CHEMBL3988442, “University of Dundee, Small-Polar-MMV Screening Library” (2021)
For some assays here: Measured potencies and affinities stand elsewhere.

Assays:
Design in all cases: scale not given: direction of the effect not stated beside the values
[1] = target: Protein translocase subunit SecA (Escherichia coli (strain K12)) (UniProt P10408); test: Assay to Identify E. coli SecA ATPase Inhibitors; assay type: functional; conditions: 30 µM
[2] = target: T1, Ubiquitin-activating enzyme e1, putative (Leishmania donovani (strain BPK282A1)) (UniProt E9BSI1); test: Leishmania donovani Ubiquitin Activating Enzyme (LdE1); assay type: functional; conditions: 30 µM
T1 sequence (whole entry): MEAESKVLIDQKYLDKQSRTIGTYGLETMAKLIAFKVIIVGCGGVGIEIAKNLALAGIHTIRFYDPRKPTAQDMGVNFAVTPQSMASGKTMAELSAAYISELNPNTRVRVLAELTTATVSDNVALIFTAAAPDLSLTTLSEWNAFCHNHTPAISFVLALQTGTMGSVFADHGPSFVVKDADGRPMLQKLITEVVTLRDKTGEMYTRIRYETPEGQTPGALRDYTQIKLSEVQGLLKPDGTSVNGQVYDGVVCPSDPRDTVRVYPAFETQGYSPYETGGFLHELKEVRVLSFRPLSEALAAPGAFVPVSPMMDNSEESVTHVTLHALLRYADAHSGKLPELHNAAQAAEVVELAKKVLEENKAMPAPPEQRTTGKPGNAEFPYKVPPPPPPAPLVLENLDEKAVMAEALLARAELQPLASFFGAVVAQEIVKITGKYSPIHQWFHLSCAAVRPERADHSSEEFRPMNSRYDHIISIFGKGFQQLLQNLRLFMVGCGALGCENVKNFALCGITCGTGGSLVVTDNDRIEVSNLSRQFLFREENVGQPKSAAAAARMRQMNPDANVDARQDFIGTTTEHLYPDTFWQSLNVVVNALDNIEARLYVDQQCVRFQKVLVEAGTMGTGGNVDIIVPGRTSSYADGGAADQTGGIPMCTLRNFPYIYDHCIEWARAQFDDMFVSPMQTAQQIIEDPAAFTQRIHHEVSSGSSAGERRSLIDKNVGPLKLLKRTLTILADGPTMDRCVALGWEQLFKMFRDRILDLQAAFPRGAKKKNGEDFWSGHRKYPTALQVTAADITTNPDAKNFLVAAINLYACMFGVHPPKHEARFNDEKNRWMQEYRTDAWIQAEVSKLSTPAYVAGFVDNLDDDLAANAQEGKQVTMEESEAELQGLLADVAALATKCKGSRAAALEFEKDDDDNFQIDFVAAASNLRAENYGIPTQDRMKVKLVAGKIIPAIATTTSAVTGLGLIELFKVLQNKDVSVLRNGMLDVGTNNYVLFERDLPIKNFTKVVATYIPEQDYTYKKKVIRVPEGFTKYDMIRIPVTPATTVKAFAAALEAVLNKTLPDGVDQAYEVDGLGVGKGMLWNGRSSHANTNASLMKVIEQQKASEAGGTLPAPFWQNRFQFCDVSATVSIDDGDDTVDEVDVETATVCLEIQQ

[3] = target: AMP-activated protein kinase, AMPK (Homo sapiens) (UniProt P54646+O43741+P54619+Q9UGJ0+Q9Y478+Q13131+Q9UGI9); test: AMP-dependent Kinase enzyme assay. An in vitro enzyme assay that detects ADP turnover that is directly proportional to AMPK activity. This uses naive AMPK that is activated during the assay with MK-8722; assay type: functional; conditions: 30 µM
[4] = target: Sialic acid-binding Ig-like lectin 9 (Homo sapiens) (UniProt Q9Y336); test: Hs-Siglec9 ALPHAscreen SOP 20170721; conditions: 10 µM
Chain of Sialic acid-binding Ig-like lectin 9 (Homo sapiens) (Q9Y336 whole entry): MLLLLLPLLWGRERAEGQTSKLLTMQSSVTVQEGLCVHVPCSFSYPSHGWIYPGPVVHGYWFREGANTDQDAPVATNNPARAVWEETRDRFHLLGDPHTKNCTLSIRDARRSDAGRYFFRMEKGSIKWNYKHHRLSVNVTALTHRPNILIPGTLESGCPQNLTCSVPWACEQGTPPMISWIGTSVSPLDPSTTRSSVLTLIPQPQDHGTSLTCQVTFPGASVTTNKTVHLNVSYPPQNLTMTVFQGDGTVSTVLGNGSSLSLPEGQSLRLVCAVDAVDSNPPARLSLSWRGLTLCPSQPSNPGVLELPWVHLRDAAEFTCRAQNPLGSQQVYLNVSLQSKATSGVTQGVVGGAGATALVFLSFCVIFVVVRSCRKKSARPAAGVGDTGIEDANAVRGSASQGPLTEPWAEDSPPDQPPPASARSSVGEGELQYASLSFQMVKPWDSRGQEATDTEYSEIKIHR

Trypanosoma cruzi = test: Trypanosoma cruzi phosphomannomutase and mannose-1-phosphate guanylyltransferase assay; assay type: functional; conditions: 10 µM
[5] = target: T2, Arginase-2, mitochondrial (Homo sapiens) (UniProt P78540); test: in vitro enzyme assay to detect the production of urea directly proportional to the activity of Arginase II; assay type: functional; conditions: 33.3 µM; further: in the data most compounds retested in dose-response had high values
T2 sequence (whole entry): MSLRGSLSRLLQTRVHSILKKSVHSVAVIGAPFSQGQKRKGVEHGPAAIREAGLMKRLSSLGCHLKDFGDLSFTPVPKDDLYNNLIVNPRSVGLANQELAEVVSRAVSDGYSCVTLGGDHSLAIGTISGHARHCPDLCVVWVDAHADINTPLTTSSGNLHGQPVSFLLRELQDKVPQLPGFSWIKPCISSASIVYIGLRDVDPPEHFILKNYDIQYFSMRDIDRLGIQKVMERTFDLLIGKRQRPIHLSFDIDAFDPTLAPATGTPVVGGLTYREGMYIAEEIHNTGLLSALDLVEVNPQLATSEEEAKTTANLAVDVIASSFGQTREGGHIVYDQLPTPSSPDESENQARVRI

[6] = target: T3, Proteasome subunit beta (Trypanosoma cruzi) (UniProt O96673); test: Trypanosoma cruzi proteasome chymotrypsin-like activity (TcProtChymo) assay.; further: in the data most compounds retested in dose-response had high values; assay type: functional; conditions: 9.37 µM
T3 sequence (whole entry): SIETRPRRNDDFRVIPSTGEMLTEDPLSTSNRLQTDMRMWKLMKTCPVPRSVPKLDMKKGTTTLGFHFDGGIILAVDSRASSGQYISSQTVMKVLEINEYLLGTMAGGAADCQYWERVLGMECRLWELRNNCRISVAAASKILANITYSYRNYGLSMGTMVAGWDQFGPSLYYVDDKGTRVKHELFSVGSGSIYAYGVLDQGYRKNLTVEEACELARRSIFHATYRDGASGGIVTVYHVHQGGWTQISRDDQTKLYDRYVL

Homo sapiens = organism: Homo sapiens; test: To identify inhibition of the IFN signalling (Jak-Stat) pathway via expression of an eGFP reporter gene under the control of an IFN-stimulated response element (ISRE) containing MxA promoter.; assay type: functional; conditions: 30 µM
[7] = target: T4, Tyrosyl-tRNA synthetase, putative (Trypanosoma cruzi (strain CL Brener)) (UniProt Q4DSP6); test: Trypanosoma cruzi tyrosyl tRNA synthetase (TcYRS) _High Tyrosine SOP; assay type: functional; conditions: 30 µM; further: in the data most compounds retested in dose-response had high values
T4 sequence (whole entry): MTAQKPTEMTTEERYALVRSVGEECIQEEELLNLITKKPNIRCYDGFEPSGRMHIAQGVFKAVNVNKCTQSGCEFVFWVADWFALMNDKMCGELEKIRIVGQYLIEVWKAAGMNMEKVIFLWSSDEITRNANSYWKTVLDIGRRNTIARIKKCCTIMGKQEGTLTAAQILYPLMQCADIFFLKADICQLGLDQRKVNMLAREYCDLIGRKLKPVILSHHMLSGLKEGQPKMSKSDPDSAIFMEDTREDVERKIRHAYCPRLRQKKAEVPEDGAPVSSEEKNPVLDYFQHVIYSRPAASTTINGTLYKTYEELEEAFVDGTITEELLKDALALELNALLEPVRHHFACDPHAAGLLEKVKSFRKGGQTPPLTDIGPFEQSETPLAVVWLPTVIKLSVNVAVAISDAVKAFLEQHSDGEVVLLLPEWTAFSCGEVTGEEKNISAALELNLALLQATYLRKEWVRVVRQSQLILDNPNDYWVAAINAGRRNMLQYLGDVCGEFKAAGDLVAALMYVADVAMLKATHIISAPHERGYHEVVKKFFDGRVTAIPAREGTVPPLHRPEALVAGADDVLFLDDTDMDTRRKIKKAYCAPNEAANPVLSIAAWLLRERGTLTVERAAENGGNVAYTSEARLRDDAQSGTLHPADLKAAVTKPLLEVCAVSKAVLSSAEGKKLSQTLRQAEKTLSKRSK

[8] = target: T4, Tyrosyl-tRNA synthetase, putative (Trypanosoma cruzi (strain CL Brener)); test: Trypanosoma cruzi tyrosyl tRNA synthetase (TcYRS) SOP; assay type: functional; conditions: 30 µM
[9] = target: Chromo domain-containing protein 1 (Saccharomyces cerevisiae (strain ATCC 204508 / S288c) (Baker's yeast)) (UniProt P32657); test: ScCHD-1 Enzyme Inhibition Assay; assay type: functional; conditions: 30 µM; further: in the data most compounds retested in dose-response had high values
Chain of Chromo domain-containing protein 1 (Saccharomyces cerevisiae (strain ATCC 204508 / S288c) (Baker's yeast)) (P32657 whole entry, the tested form may be a part): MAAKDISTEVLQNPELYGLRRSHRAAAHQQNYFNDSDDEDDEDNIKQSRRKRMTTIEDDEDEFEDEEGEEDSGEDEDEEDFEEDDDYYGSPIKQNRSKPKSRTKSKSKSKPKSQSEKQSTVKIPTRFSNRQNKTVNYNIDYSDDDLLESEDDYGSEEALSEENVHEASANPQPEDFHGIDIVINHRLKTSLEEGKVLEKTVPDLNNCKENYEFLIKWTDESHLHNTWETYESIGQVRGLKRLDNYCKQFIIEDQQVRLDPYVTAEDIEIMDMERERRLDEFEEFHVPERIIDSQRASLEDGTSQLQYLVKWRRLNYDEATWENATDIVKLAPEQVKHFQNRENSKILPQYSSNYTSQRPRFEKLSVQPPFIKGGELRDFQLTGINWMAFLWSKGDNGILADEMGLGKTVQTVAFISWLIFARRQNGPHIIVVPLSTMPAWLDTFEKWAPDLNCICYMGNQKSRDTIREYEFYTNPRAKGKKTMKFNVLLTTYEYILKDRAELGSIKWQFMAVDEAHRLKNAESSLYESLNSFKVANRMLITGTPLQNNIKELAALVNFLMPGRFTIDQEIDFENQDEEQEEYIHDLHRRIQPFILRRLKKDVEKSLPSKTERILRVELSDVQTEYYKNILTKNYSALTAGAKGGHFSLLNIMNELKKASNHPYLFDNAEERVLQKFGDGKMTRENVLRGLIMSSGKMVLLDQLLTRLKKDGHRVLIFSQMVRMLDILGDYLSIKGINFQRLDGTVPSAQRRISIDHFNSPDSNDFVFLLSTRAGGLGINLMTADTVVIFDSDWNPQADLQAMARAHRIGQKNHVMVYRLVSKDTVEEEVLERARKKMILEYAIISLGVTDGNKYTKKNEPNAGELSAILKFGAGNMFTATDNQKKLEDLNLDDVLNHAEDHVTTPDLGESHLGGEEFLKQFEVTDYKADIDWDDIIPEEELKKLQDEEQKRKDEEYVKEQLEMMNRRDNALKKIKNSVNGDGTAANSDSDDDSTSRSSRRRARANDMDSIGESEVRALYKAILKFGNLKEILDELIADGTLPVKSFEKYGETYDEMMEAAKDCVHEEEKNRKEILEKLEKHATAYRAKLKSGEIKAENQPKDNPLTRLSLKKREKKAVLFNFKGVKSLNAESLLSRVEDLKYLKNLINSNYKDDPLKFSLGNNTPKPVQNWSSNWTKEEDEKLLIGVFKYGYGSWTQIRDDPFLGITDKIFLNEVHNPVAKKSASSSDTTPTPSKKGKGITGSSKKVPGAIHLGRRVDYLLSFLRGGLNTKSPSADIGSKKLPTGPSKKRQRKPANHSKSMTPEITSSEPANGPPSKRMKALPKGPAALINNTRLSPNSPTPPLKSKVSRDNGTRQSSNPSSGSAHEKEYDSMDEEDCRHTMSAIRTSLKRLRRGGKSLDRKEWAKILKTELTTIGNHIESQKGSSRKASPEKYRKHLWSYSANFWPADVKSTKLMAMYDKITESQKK

Chain of Protein translocase subunit SecA (Escherichia coli (strain K12)) (P10408 whole entry): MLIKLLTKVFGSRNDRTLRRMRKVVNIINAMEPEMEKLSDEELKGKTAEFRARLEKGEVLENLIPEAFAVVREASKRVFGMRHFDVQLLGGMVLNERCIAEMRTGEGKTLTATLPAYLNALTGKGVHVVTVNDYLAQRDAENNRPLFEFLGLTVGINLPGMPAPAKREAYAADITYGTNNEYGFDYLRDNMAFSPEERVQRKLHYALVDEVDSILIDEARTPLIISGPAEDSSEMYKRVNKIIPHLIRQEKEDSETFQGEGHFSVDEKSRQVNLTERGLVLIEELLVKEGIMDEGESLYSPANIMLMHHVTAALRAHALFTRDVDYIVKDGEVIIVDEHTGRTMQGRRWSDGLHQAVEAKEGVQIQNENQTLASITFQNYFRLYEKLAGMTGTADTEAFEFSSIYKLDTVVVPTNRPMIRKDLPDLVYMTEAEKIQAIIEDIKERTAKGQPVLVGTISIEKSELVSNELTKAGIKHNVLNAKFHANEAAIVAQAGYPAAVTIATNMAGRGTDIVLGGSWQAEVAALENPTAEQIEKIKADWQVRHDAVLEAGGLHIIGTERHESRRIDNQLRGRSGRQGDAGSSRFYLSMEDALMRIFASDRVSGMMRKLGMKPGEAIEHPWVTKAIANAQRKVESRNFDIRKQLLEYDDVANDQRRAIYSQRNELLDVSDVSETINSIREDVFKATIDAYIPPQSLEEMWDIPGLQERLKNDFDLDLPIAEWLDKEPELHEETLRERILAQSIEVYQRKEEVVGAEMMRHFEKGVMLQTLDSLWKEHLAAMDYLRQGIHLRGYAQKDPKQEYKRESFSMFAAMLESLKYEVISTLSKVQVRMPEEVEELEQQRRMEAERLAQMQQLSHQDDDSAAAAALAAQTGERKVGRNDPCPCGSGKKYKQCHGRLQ

CCc1nnc2n1CCN(CCS(=O)(=O)c1ccccc1)C2
Percent Effect [1]: -7.25% | Percent Effect [2]: 13% | Percent Effect [3]: 6.16% | Percent Effect [4]: 15.6% | Percent Effect (Trypanosoma cruzi): -3.37% | Percent Effect [5]: 1.07% | Percent Effect [6]: -2.87% | Percent Effect (Homo sapiens): 4.97% | Percent Effect [7]: 0.971% | Percent Effect [8]: 7.32% | Percent Effect [9]: -3.89%

Cc1cc(CN2CCN(C(=O)CCc3cccc(F)c3F)CC2)on1
Percent Effect [1]: 2.13% | Percent Effect [2]: 0% | Percent Effect [3]: -6.33% | Percent Effect [4]: 7.49% | Percent Effect (Trypanosoma cruzi): 5.99% | Percent Effect [5]: 10.9% | Percent Effect [6]: 0.862% | Percent Effect (Homo sapiens): -0.409% | Percent Effect [7]: -0.529% | Percent Effect [8]: 4.88% | Percent Effect [9]: 0.403%

Cc1ccc(C(=O)N2CCCC(C(=O)N3CCCCC3)C2)c(O)c1 (stereo not given)
Percent Effect [1]: -7.91% | Percent Effect [2]: 10.8% | Percent Effect [3]: -4.33% | Percent Effect [4]: -0.223% | Percent Effect (Trypanosoma cruzi): -5.19% | Percent Effect [5]: -1.2% | Percent Effect [6]: -2.7% | Percent Effect (Homo sapiens): 12.5% | Percent Effect [7]: 2.46% | Percent Effect [8]: 1.24% | Percent Effect [9]: -4.49%

CCc1nnc2n1CCN(C(=O)c1ccc3nc(C)c(C)nc3c1)C2
Percent Effect [1]: -3.88% | Percent Effect [2]: 1.39% | Percent Effect [3]: 140% | Percent Effect [4]: 3.38% | Percent Effect (Trypanosoma cruzi): 5.34% | Percent Effect [5]: -1.32% | Percent Effect [6]: 20.7% | Percent Effect (Homo sapiens): -6.8% | Percent Effect [7]: 5.26% | Percent Effect [8]: 15.4% | Percent Effect [9]: -2.97%

O=C(Cn1cnc(NC(=O)CC2CCCC2)n1)NCc1ccccc1
Percent Effect [1]: -6.6% | Percent Effect [2]: 15.8% | Percent Effect [3]: -2.47% | Percent Effect [4]: 8.52% | Percent Effect (Trypanosoma cruzi): 9.96% | Percent Effect [5]: -1.53% | Percent Effect [6]: 2.84% | Percent Effect (Homo sapiens): 11.9% | Percent Effect [7]: 6.37% | Percent Effect [8]: 17.1% | Percent Effect [9]: -12.2%

Cn1c(C(F)(F)F)nn(CCNC(=O)c2cnc3ccccc3n2)c1=O
Percent Effect [1]: -2.81% | Percent Effect [2]: 13.7% | Percent Effect [3]: 4.14% | Percent Effect [4]: 14.5% | Percent Effect (Trypanosoma cruzi): 3.33% | Percent Effect [5]: 0.909% | Percent Effect [6]: -1.95% | Percent Effect (Homo sapiens): -0.549% | Percent Effect [7]: 3.23% | Percent Effect [8]: 12.5% | Percent Effect [9]: -3.18%

Cc1cccc(-c2nc(CN3CCc4c(ncn4C)C3)no2)c1
Percent Effect [1]: -6.97% | Percent Effect [2]: 2.6% | Percent Effect [3]: -1.39% | Percent Effect [4]: -3.74% | Percent Effect (Trypanosoma cruzi): -7.12% | Percent Effect [5]: 0.356% | Percent Effect [6]: 2.7% | Percent Effect (Homo sapiens): 21.7% | Percent Effect [7]: -0.971% | Percent Effect [8]: -2.44% | Percent Effect [9]: -2.23%

O=C(CCc1cccs1)N1CCC(Nc2cccnn2)CC1
Percent Effect [1]: -7.51% | Percent Effect [2]: -23.7% | Percent Effect [3]: -9.73% | Percent Effect [4]: 4.64% | Percent Effect (Trypanosoma cruzi): 8.87% | Percent Effect [5]: 1.8% | Percent Effect [6]: 9.73% | Percent Effect (Homo sapiens): 5.28% | Percent Effect [7]: 9.36% | Percent Effect [8]: 23.5% | Percent Effect [9]: -11.1%

Cc1nc(C2CCCN(C(=O)CCCn3cccn3)C2)no1 (stereo not given)
Percent Effect [1]: -4.66% | Percent Effect [2]: 23.4% | Percent Effect [3]: -2.84% | Percent Effect [4]: 4.64% | Percent Effect (Trypanosoma cruzi): 4.49% | Percent Effect [5]: -0.356% | Percent Effect [6]: 5.57% | Percent Effect (Homo sapiens): 11% | Percent Effect [7]: 6.8% | Percent Effect [8]: 24.4% | Percent Effect [9]: -8.73%

CCc1c(C)sc(NC(=O)CN2CCN(CC)CC2)c1C(=O)OC
Percent Effect [1]: -1.97% | Percent Effect [2]: -12.5% | Percent Effect [3]: -2.07% | Percent Effect [4]: 3.39% | Percent Effect (Trypanosoma cruzi): 2.62% | Percent Effect [5]: 0% | Percent Effect [6]: -2.46% | Percent Effect (Homo sapiens): -12.9% | Percent Effect [7]: 0% | Percent Effect [8]: -2.56% | Percent Effect [9]: 2.67%
